Data on 32 compounds can be found in PubChem BioAssay (EPA / NIEHS).

Active and inactive are the calls of the source. The calls were made as follows: active = hit-call score of the fitted dose curve at least 0.9, where 1 is the maximum; inactive = score below 0.9.

In this test the target is CCAAT/enhancer-binding protein beta (Homo sapiens) (UniProt P17676). The test is described as follows: ATG_C_EBP_CIS: Attagene CIS-FACTORIAL HepG2 Assay for human CCAAT/Enhancer Binding Protein (C/EBP) beta (AID 2282927). Particulars: HepG2 Attagene cis-factorial transcription factor reporter; actives raise or lower the signal. Summed up: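 Endogenous C/EBPb-driven reporter transcripts measured in transfected human HepG2 cells at 24 h via RT-PCR and capillary electrophoresis of labelled fragments. Activity fitted in both directions relative to DMSO baseline.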
Chain of CCAAT/enhancer-binding protein beta (Homo sapiens) (P17676 whole entry, looked up, the tested form may be a part): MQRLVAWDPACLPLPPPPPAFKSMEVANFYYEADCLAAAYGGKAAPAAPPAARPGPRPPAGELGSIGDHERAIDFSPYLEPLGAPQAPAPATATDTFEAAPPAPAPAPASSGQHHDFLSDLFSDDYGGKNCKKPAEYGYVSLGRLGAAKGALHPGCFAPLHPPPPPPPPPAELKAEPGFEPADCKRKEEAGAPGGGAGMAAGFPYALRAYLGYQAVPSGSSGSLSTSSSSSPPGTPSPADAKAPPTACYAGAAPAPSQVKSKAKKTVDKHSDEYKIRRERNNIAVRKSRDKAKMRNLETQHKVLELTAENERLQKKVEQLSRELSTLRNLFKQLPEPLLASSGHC
Take `CC(Cl)COP(=O)(OCC(C)Cl)OCC(C)Cl` (configuration not stated): the outcome was inactive.

Consider `CCCCCCC=O`, for which the result was inactive.

For `CCCCCCOc1ccc(N)cc1`, the result was inactive. Same read-out and setting: next, `C=CC(C)(CCC=C(C)C)OC(=O)C=Cc1ccccc1` (configuration not stated): “inactive”; `CCCCCCCCCCCCCC(=O)OC(C)C`: “inactive”. Take `CCCCCC(=O)OCC`: the outcome was inactive.

Take `CCCCCCCOC(=O)c1ccc(O)cc1`: the outcome was inactive. With `Cc1ccccc1CCO`, the result was inactive. On the same count and under the same terms, with `CCC(C)N` (configuration not stated) the entry was “inactive”; with `COC(OC)(C(=O)c1ccccc1)c1ccccc1`, “inactive”. On the same count and under the same terms, with `[Cl][Eu]([Cl])[Cl]` the entry was “inactive”; with `Nc1ncnc2nc[nH]c12`, “inactive”. Turning to `COc1ccc(C(=O)/C(Br)=C\C(=O)O)cc1`, the AC50 was 129 µM (active). Same read-out and setting: next, `CCN1CN(CC)CN(CC)C1`: 175 µM (active). `CCOC(=O)c1ccc(C)cc1`: the outcome was inactive. The same measure, in the same setting: next, `Cc1ccc(S(=O)(=O)N=C=O)cc1`: “inactive”.

For `C=C(C)C1CC=C(C)CC1` (configuration not stated), the result was inactive.

For the compound `Cc1ccc2c(c1)CCCN2`, the result was inactive. On the same count and under the same terms, with `COc1cc(C)ccc1O` the entry was “inactive”; with `C=CC(=O)OCCCCCCOC(=O)C=C`, “inactive”; with `c1ccc2sc(SSN3CCOCC3)nc2c1`, “inactive”.

In the case of `CCCCOCCOCCOC(C)=O`, the outcome was inactive. On to `CC(=O)OCCc1ccccc1`, for which the result was inactive. The same measure, in the same setting: next, `CC(C)CC(=O)OCc1ccccc1`: “inactive”. Still for that read-out and setting: next, `CC(=O)OC/C=C(/C)CCC=C(C)C`: “inactive”; `CCCCCC1=CCCC1=O`: “inactive”.

On to `CCC(C)(O)CCCC(C)C` (configuration not stated), for which the outcome was inactive.

In the case of `COc1ccc(C(=O)c2ccccc2)c(O)c1`, the outcome was inactive. The same measure, in the same setting: next, `CC(C)(CO)COC(=O)C(C)(C)CO`: “inactive”. Same read-out and setting: with `Cc1c[nH]c(=O)[nH]c1=O` the entry was “inactive”; with `CCOB(OCC)OCC`, “inactive”; with `CC(=O)CCC1=C(C)CCCC1(C)C`, “inactive”.

The term AC50 denotes the concentration giving half of the maximal activity seen.
